Data as given in publication PMC7819943, “Rice protein-binding microarrays: a tool to detect cis-acting elements near promoter regions in rice”.
Whole data set: some 39,000 sequences, median “fluorescence intensity (a.u.)” near 4,300, cut for the highest 2% near 39,000. Only a selection was taken, and the highest values are over-represented in it overall.

These sequences were tested against T1, OsSMF1 (Oryza sativa, UniProt Q6ZLB0 1-436) (assay: protein-binding microarray (RPBM); PBS, 2% BSA, 51.3 ng/ul salmon testes DNA, 50 uM zinc acetate, 200 nM TF, 25 C, 1 h; high values mean tight binding). Details: protein: recombinant; tags: N-terminal polyhistidine and DsRed monomer fusion (pET32a); chain copies: 2; label: CyDye5-dUTP incorporated in the synthesized complementary strand; 3' TTTTT single-stranded linker to array surface; dsDNA, one strand shown.
T1 sequence: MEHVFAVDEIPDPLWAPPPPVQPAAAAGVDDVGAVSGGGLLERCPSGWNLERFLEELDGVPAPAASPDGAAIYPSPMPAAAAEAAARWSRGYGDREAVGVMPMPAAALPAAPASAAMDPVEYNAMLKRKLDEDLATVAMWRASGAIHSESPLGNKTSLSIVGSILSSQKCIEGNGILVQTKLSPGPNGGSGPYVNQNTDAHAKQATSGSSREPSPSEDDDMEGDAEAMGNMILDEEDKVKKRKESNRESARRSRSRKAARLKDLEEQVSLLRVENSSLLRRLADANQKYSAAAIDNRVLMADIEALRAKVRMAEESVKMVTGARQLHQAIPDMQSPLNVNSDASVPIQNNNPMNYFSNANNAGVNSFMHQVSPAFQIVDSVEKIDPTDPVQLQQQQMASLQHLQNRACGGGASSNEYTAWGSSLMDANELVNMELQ
In short: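 An Axon 4000B scanner gave the binding signal as per-feature fluorescence intensity in arbitrary units. This followed washing of a custom Agilent array that had been incubated for 1 h at 25 °C with 200 nM protein in PBS, 2% BSA, salmon testes DNA and 50 µM zinc acetate. The proteins were transcription factors fused at the N-terminus to polyhistidine and DsRed, expressed in E. coli BL21-CodonPlus and purified on Ni–NTA.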

Row | Sequence | binding signal
1 | TTAGTTGTTCTTGTTCTCTTGGTTGGGACGTGGAGAGTTGCGGAGTCACCTAGTGCAG | 3440 fluorescence intensity (a.u.)
2 | GGTTTAGACGTGGCGGTGGTGGGTGGCGTACGTTTGGGTTCGGAGTCACCTAGTGCAG | 5180 fluorescence intensity (a.u.)
3 | TAACAAATAACCTTAAGTCCTTAACAAATAATAAGTGCACCGGAGTCACCTAGTGCAG | 3190 fluorescence intensity (a.u.)
4 | TACTATAGACTAGCAAATGCCAAATGACAAATTGCCAAGTCGGAGTCACCTAGTGCAG | 15800 fluorescence intensity (a.u.)
5 | TGCCACGTCAGCGAAAACCACCATCTAAACCACCGCCATGCGGAGTCACCTAGTGCAG | 7960 fluorescence intensity (a.u.)
6 | TGATTGCAACAGGTGGGCTGGTTTTGCGTCATTTGACCAGCGGAGTCACCTAGTGCAG | 51900 fluorescence intensity (a.u.)
7 | GCGGAGGCCGCCGGCTGACGTGGCTCCCAACGGCCGGGAGCGGAGTCACCTAGTGCAG | 21200 fluorescence intensity (a.u.)
8 | AAAGGATGATATTTATTCGATCCTTGTTCGAATGTAGACTCGGAGTCACCTAGTGCAG | 55700 fluorescence intensity (a.u.)
9 | GTTGGGGCGCCTCTGGGGCTGTCCACGTCGGATAGCTACACGGAGTCACCTAGTGCAG | 20700 fluorescence intensity (a.u.)
10 | CGAAGCGGTTCAGGAAGATGGAGCGGCACGTGGCTGCGACCGGAGTCACCTAGTGCAG | 5240 fluorescence intensity (a.u.)
11 | ACCAGTCCCAAATCAAACAGTCCTACTAGTTGCATTTTGTCGGAGTCACCTAGTGCAG | 47200 fluorescence intensity (a.u.)
12 | CGGTGGTTTTGGCTGACGTGGCACCTATGTGGCAAATTTGCGGAGTCACCTAGTGCAG | 7870 fluorescence intensity (a.u.)
13 | ACTAGTTTACAACCACACCAACATGTAGGCATGAACATGGCGGAGTCACCTAGTGCAG | 22900 fluorescence intensity (a.u.)
14 | TTTCCAATCACGTATTCCGGACAAAGGCCTAAACCTGCTCCGGAGTCACCTAGTGCAG | 35800 fluorescence intensity (a.u.)
15 | TACTGCATGCGCAAAGAGTTAATCCGTGGGGCTCGTGGGACGGAGTCACCTAGTGCAG | 45300 fluorescence intensity (a.u.)
16 | TATGAGGGTATCAGGGTCGTTGAGGTCTCTCCTCCTACACCGGAGTCACCTAGTGCAG | 41000 fluorescence intensity (a.u.)
17 | TAACATAGTTGATATTGTTTAATGTCATGACAAAGAATGACGGAGTCACCTAGTGCAG | 3580 fluorescence intensity (a.u.)
18 | GATTTGCTTACATGAATAAGGTTGATTTGCATCGGCAAGACGGAGTCACCTAGTGCAG | 4000 fluorescence intensity (a.u.)
19 | ATCTACTGATTTACAACCTCCTTAATTAACAAGCACGGGTCGGAGTCACCTAGTGCAG | 24600 fluorescence intensity (a.u.)
20 | TCGGCGCCGCGCCGCGCCACGGAGGGTGTCACGAGACCGCCGGAGTCACCTAGTGCAG | 4790 fluorescence intensity (a.u.)
21 | TCTTCCAAATGAACTGGCAATATACTTGTACACGTTCTGTCGGAGTCACCTAGTGCAG | 3190 fluorescence intensity (a.u.)
22 | ATTGCAACCGGAGAGCCTGACCAAAGAAATTCAGATCCTTCGGAGTCACCTAGTGCAG | 3200 fluorescence intensity (a.u.)
23 | CTGCCGGTGGACGGCGGCGGAGAGCTGACTAGCCGAGCCGCGGAGTCACCTAGTGCAG | 3520 fluorescence intensity (a.u.)

Row | Sequence | binding signal
24 | GGTTGAATCAAATTGTTCCTCTGTTACACTTACACATCATCGGAGTCACCTAGTGCAG | 3250 fluorescence intensity (a.u.)
25 | CGTCTCATTCTCTCTCCACATTTCCTTTTGATCCCTTCTCCGGAGTCACCTAGTGCAG | 24300 fluorescence intensity (a.u.)
26 | GGCGGTTTTGGATGACGTGGTGCCTACGTGGCTAATTTGACGGAGTCACCTAGTGCAG | 35600 fluorescence intensity (a.u.)
27 | TCCATTAAGCCTCCGTTTAGTAAAGATAAAGATTGGTCAACGGAGTCACCTAGTGCAG | 44200 fluorescence intensity (a.u.)
28 | GGCCGGAGGGCGGCCTCGGTGGCGTGGAGTTGGCAGCGGGCGGAGTCACCTAGTGCAG | 3770 fluorescence intensity (a.u.)
29 | GCGGCGGTGTCTCGCGCCGCCAGCCTACAAATGGGGAGAGCGGAGTCACCTAGTGCAG | 40300 fluorescence intensity (a.u.)
30 | TCACCCCTGAGAAAGACACGTCTTTCTGGTTTAATCCATTCGGAGTCACCTAGTGCAG | 3620 fluorescence intensity (a.u.)
31 | TGATGGCCGGTGATCAGTGGCATGTGCATGTTATATTATTCGGAGTCACCTAGTGCAG | 3260 fluorescence intensity (a.u.)
32 | AATCTATATGTTATCGTCCTCCTCTTGCGTGTGGCTAGTTCGGAGTCACCTAGTGCAG | 3750 fluorescence intensity (a.u.)
33 | CTCTGTGCTGAAATGGTTAGGTATGTTTTCTTTCTGCTCTCGGAGTCACCTAGTGCAG | 40700 fluorescence intensity (a.u.)
34 | CTGGGAAATAGTGCTGCAGAGTCACTAGTTAGATCGAAATCGGAGTCACCTAGTGCAG | 3980 fluorescence intensity (a.u.)
35 | GGTTTTAGCTGACGTGGCGCCTACGTGACAGTGTTGACCCCGGAGTCACCTAGTGCAG | 32700 fluorescence intensity (a.u.)
36 | AAAGCGTTCCGCGGCGCCGCCGTGGCGTCCGGCGTCCGGCCGGAGTCACCTAGTGCAG | 3900 fluorescence intensity (a.u.)
37 | TGGGAGCGCTGGGGCTGGCCATCTCTCCTTGCCTGCTGTGCGGAGTCACCTAGTGCAG | 29400 fluorescence intensity (a.u.)
38 | GCACCAGCCAGTCAGCCCACCATTTCAAACGCCACACTCACGGAGTCACCTAGTGCAG | 60800 fluorescence intensity (a.u.)
39 | AGCAAAATCTACGCGATGACGCCACGTGACATGACATCGCCGGAGTCACCTAGTGCAG | 5840 fluorescence intensity (a.u.)
40 | ACCACATCCACTGCCGCGCCACGCCTCTCGGCCGCCACACCGGAGTCACCTAGTGCAG | 3770 fluorescence intensity (a.u.)
41 | AAAGAATGACGATATGATGTGAGAAGTTTGTGAAGACTTGCGGAGTCACCTAGTGCAG | 41100 fluorescence intensity (a.u.)
42 | GCCTCACAACCCGCATGGACACTGACATCGGCATCATCATCGGAGTCACCTAGTGCAG | 4260 fluorescence intensity (a.u.)
43 | TGGTGCTGGTCCTCAACATGCATGTGCTATGGCAAGATCCCGGAGTCACCTAGTGCAG | 42800 fluorescence intensity (a.u.)
44 | GTGTTTATATAAGTGTTTGCATATGTACTATGTTTTAATACGGAGTCACCTAGTGCAG | 3730 fluorescence intensity (a.u.)
45 | AAGTGCCTACCAAGCCAGCATCGTGTCATAGCCGGAGCATCGGAGTCACCTAGTGCAG | 3730 fluorescence intensity (a.u.)
46 | CTCTCTCCTCGTCTTCCTCGCGCTGACTCTTCTCCTCCTCCGGAGTCACCTAGTGCAG | 3180 fluorescence intensity (a.u.)
